This is part of a sample that, as a whole, favours compounds with a hit. Of some 79,000 tested, about 15% had one in any assay. A number with no mark means an inactive call. Activity calls are given as the source filed them. Rule as the data show it: active = growth inhibition above about 70%; inactive = the rest.
Test: NCI Yeast Anticancer Drug Screen. Data for the rad52 strain (AID 147);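 also: 0% = growth of vehicle-treated control cultures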
Settings: S. cerevisiae rad52 mutant growth inhibition, active compounds read high
Description: Growth inhibition of yeast strains with defined genetic alterations is measured as a screen for potential anti-cancer activity. Selected strains with alterations in DNA damage repair or cell cycle control were exposed to compounds and growth inhibition was measured relative to vehicle treated controls. The strain used in this assay is rad52

`Clc1cc(Cc2ccc(N=C/C=C/c3ccccc3)c(Cl)c2)ccc1N=C/C=C\c1ccccc1` gave a growth inhibition (at 1.2 µM) of 11%, a growth inhibition (at 3.7 µM) of -1% and a growth inhibition (at 11.0 µM) of 4%. For the same compound, the growth inhibition (at 33.0 µM) was 9% and the growth inhibition (at 100.0 µM) was 30%.
In the case of `Nc1nc(N)c2cc(Sc3ccc4ccccc4c3)ccc2n1`, the growth inhibition (at 1.2 µM) is reported as 28%, the growth inhibition (at 3.7 µM) is reported as 69% and the growth inhibition (at 11.0 µM) is reported as 92% (active). The growth inhibition (at 33.0 µM) was 96% (active) and the growth inhibition (at 100.0 µM) was 92% (active).
Compound `CCOC(=O)CNC(=O)c1[nH]cnc1/N=N/N(C)C` has a growth inhibition (at 1.2 µM) of -12%, a growth inhibition (at 3.7 µM) of -11% and a growth inhibition (at 11.0 µM) of -12%. The growth inhibition (at 33.0 µM) was 6% and the growth inhibition (at 100.0 µM) was 98% (active).
For `COc1ccc(C(C#N)=C2C=CC(=NO)C=C2)cc1`, the growth inhibition (at 1.2 µM) was 11%, the growth inhibition (at 3.7 µM) was 34% and the growth inhibition (at 11.0 µM) was 89% (active). For the same compound, the growth inhibition (at 33.0 µM) was 96% (active) and the growth inhibition (at 100.0 µM) was 96% (active).
`COc1ccc(N2C(=O)CC(Cl)C2=O)cc1` (stereo not given) gave a growth inhibition (at 1.2 µM) of -10%, a growth inhibition (at 3.7 µM) of -9% and a growth inhibition (at 11.0 µM) of 10%. For the same compound, the growth inhibition (at 33.0 µM) was 80% (active) and the growth inhibition (at 100.0 µM) was 99% (active).
`Nc1nc(F)nc2c1ncn2C1OC(COP(=O)(O)O)C(O)C1O` (stereo not given) showed a growth inhibition (at 1.2 µM) of 2%, a growth inhibition (at 3.7 µM) of 5% and a growth inhibition (at 11.0 µM) of 12%. It also gave a growth inhibition (at 33.0 µM) of 22% and a growth inhibition (at 100.0 µM) of 52%.
Work on `C=Cc1cnc([N+](=O)[O-])n1C` yielded a growth inhibition (at 1.2 µM) of 2%, a growth inhibition (at 3.7 µM) of 35% and a growth inhibition (at 11.0 µM) of 65%. The growth inhibition (at 33.0 µM) was 85% (active) and the growth inhibition (at 100.0 µM) was 95% (active).
Work on `CCOC(=O)Nc1ccc2c(c1)Cc1ccccc1-2` yielded a growth inhibition (at 1.2 µM) of -11%, a growth inhibition (at 3.7 µM) of -10% and a growth inhibition (at 11.0 µM) of -7%. The growth inhibition (at 33.0 µM) was -5% and the growth inhibition (at 100.0 µM) was -5%.

— PubChem BioAssay (NCI)
